Test results from PubChem BioAssay (NCATS).
Records with an inconclusive call do not appear. A call without a number means that no potency is given here. Unmarked numbers belong to inactive results. The source made the active and inactive calls. Calls come from the whole dose curve; as a rule, active = well fitted curve in the direction sought with a large enough effect; inconclusive = small, poorly fitted or top-dose-only effect, or another doubt; inactive = no such curve, though single readings can be large; an effect the other way counts as inactive or inconclusive.

Key:
[1] = biological target: Calcium and integrin-binding protein 1 (Homo sapiens) (UniProt Q99828); assay: Primary qHTS for Identification of Calcium Integrin Binding Protein 1 (CIB1) Competitor (AID 1508620);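 note: GST tagged CIB1 binding a fluorescein labelled alphaIIb integrin peptide tracer; top concentration of the series differs between compounds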
Procedure, shortened: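 Fluorescence polarization competition: GST-tagged CIB1 (1 uM final) preincubated with compound 15 min at room temperature, then FITC-labelled alphaIIb peptide (100 nM final) added. After 15 min at room temperature, polarization read at Ex 480/Em 540.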

[2] = Primary qHTS for inhibitors of nuclear receptor binding SET domain protein 2 (NSD2) in an isogenic RCH-ACV NSD2 p.E1099K mutant (9B) (AID 1645876); note: nearly all actives have a fitted effect of over 70% in size
[3] = Primary qHTS for inhibitors of nuclear receptor binding SET domain protein 2 (NSD2) in an RCH-ACV wild type WT cells (2C) (AID 1645877); note: nearly all actives have a fitted effect of over 70% in size

Chain of Calcium and integrin-binding protein 1 (Homo sapiens) (Q99828 whole entry, looked up): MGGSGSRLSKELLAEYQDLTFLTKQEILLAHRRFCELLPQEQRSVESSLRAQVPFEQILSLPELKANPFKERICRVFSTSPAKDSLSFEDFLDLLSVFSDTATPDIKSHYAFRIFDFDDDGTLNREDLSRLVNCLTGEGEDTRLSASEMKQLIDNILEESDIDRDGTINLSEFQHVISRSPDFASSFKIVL

| Compound | Potency [1] | Potency [2] | Potency [3] | activity change, negative = viability loss [2] | activity change, negative = cell killing [3] |
| --- | --- | --- | --- | --- | --- |
| Cc1ccccc1N1CCN(S(=O)(=O)C[C@]23CC[C@H](C[C@@H]2NC(=O)[C@@H](N)CCS(C)(=O)=O)C3(C)C)CC1 | inactive | inactive |  |  |  |
| C=C1[C@@H]2CC[C@@]3(C)[C@H](c4ccoc4)OC(=O)C[C@]13O[C@H]1CC(=O)C(C)(C)[C@H](C(O)C(=O)OC)[C@]12C (stereo partly specified) | inactive | inactive | inactive |  |  |
| COc1c(C)c(OCC=C(C)C)cc2c1COC2=O | inactive | inactive |  |  |  |
| C=CC1(C)CC=C2C(CCC3C(C)(C(=O)O)CCCC23C)C1 (stereo unspecified) | inactive | inactive |  |  |  |
| CC/C=C/C=C/C1(C)OC(CC(CO)OC)=CC1=O (stereo unspecified) | inactive | inactive |  |  |  |
| C/C=C/C=C/C(O)=C1/C(=O)[C@]2(C)C3/C(=C(O)/C=C/C=C/C)C(=O)C4(C)C1[C@]1(C)O[C@@]4(O)[C@@]3(C)O[C@@]12O | inactive | inactive |  |  |  |
| CC1(C(=O)O)CCCC2(C)C3CCC4CC3(CCC12)CC4(O)CO (stereo unspecified) | inactive | inactive |  |  |  |
| CCCC1=CC2=C(CO1)C(=O)C(C)(O)C(OC(=O)c1c(C)cc(OC)cc1O)C2 (stereo unspecified) | inactive | inactive |  |  |  |
| C=C1CC[C@@]2(OC1)O[C@H]1CC3[C@@H]4CC=C5C[C@@H](O)C[C@@H](O[C@@H]6OC[C@H](O)[C@H](O)[C@H]6O[C@@H]6O[C@@H](C)[C@H](O)[C@@H](O)[C@H]6O)[C@]5(C)C4CC[C@]3(C)[C@H]1[C@@H]2C (stereo partly specified) | inactive | inactive |  |  |  |
| C/C=C1/[C@H](O[C@@H]2O[C@H](CO)[C@@H](O)[C@H](O)[C@H]2O)OC=C(C(=O)OC)[C@H]1CC(=O)OCCc1ccc(O)c(O)c1 | inactive | inactive | inactive |  |  |
| COC(=O)C1=C[C@@H](O)[C@@H](O)[C@H](O[C@@H]2O[C@H](CO)[C@@H](O)[C@H](O)[C@H]2OC(=O)/C=C/c2ccccc2)C1 | inactive | inactive |  |  |  |
| C=C1CC[C@@H]2C(C)(C)CCC[C@@]2(C)[C@@H]1CC/C(=C/C(=O)OC)COC(C)=O | inactive | inactive |  |  |  |
| COc1cc(C)c(C(=O)NC2C(C)OC(OC3CCC(C)C4C3C=C(C)C3/C(C)=C\CC/C(C)=C/C5(C)C=C(C(=O)O)C(C)CC56OC(=O)/C(=C(\O)C34C)C6=O)C(O)C2(C)O)c(O)c1 (stereo unspecified) | inactive |  |  | 4.33% [at 9.23 µM] |  |
| C/C=C1\[C@H](O[C@@H]2O[C@H](CO)[C@@H](O)[C@H](O)[C@H]2O)OC=C(C(=O)OCCc2ccc(O)cc2)[C@H]1CC(=O)OCCc1ccc(O)cc1 | inactive | inactive |  |  |  |
| CC(=O)O[C@H]1[C@H](OC(=O)C(C)C)[C@]2(C)OC3(CC[C@]2(C)[C@H]2CCC[C@]4(CO4)[C@]12C)COC(=O)C3 (stereo partly specified) | inactive | inactive | inactive |  |  |
| C=C1[C@H](OC(C)=O)[C@H]2[C@@H](OC(=O)c3ccccc3)[C@@H](C)C[C@]2(O)[C@@H](OC(C)=O)[C@H](C)/C=C/C(C)(C)C(=O)[C@H](OC(C)=O)[C@H]1OC(C)=O | inactive | inactive | inactive |  |  |
| CCC1OC(=O)C(C)CC(C)C(=O)/C(C)=C/C(C)C(=O)/C=C/C1(C)O (stereo unspecified) | inactive | inactive | inactive |  |  |
| OC[C@H]1O[C@@H](OCc2ccccc2)[C@H](O[C@@H]2OC[C@@H](O)[C@H](O)[C@H]2O)[C@@H](O)[C@@H]1O | inactive | inactive | inactive |  |  |
| COc1ccc(C(=O)OC2C3C=COC(OC4OC(CO)C(O)C(O)C4O)C3C3(CO)OC23)cc1OC (stereo unspecified) | inactive | inactive | inactive |  |  |
| COc1cc(/C=C/C(=O)OCC2OC(OC3(CO)OC(CO)C(O)C3O)C(O)C(O)C2O)ccc1O (stereo unspecified) | inactive | inactive | inactive |  |  |
| COC(=O)C1=COC(OC2OC(CO)C(O)C(O)C2O)C2C(C)C(OC(C)=O)C(OC(=O)c3ccccc3)C12 (stereo unspecified) | inactive | inactive | inactive |  |  |
| COc1ccc(C(=O)CC(=O)O)c2c1C=CC(C)(C)O2 | inactive | inactive | inactive |  |  |
| CC1C2=CC(=O)OC2(O)CC2C1C(O)CC1C(C)(CO)CCCC21C (stereo unspecified) | inactive | inactive | inactive |  |  |
| OCC1=C[C@@H](O)[C@@H]2C=CO[C@@H](O[C@@H]3O[C@H](CO)[C@@H](O)[C@H](O)[C@H]3O)[C@H]12 | inactive | inactive | inactive |  |  |
| Cn1cc(Nc2cnccc2C(=O)O)c2cccnc21 | inactive | inactive | inactive |  |  |
| CC1(C)C(=O)CCC2(C)C1C(O)C=C1COC(=O)C12O (stereo unspecified) | inactive | inactive | inactive |  |  |

| Compound | Potency [1] | Potency [2] | Potency [3] | activity change, negative = viability loss [2] | activity change, negative = cell killing [3] |
| --- | --- | --- | --- | --- | --- |
| C[C@@H]1C(=O)O[C@H](C)[C@H]1C[C@@H](O)[C@](C)(O)[C@H]1CC[C@@]2(O)C3=CC(=O)[C@@H]4C[C@@H](O)[C@@H](O)C[C@]4(C)C3CC[C@]12C (stereo partly specified) | inactive | inactive | inactive |  |  |
| CC1=CC(=O)[C@]2(O[C@@H]3O[C@@H](C)[C@H](O)[C@@H](O)[C@H]3O)C=CO[C@@H](O[C@@H]3O[C@H](CO)[C@@H](O)[C@H](O)[C@H]3O)[C@H]12 | inactive | inactive | inactive |  |  |
| C[C@]1(O)CC[C@@H]2C(C(=O)O)=CO[C@@H](O[C@@H]3O[C@H](CO)[C@@H](O)[C@H](O)[C@H]3O)[C@@H]21 | inactive | inactive | inactive |  |  |
| O=C(Cc1ccc(Cl)cc1)Nc1cnccc1C(=O)O | inactive | inactive | inactive |  |  |
| CC1CCC2(C(=O)O)CCC3(C)C(=CCC4C5(C)CCC(O)C(C)(C(=O)O)C5CCC43C)C2C1(C)O (stereo unspecified) | inactive | inactive | inactive |  |  |
| CC(C)=C1C[C@@]2(C)C(=CC1=O)CC[C@@H](O)[C@@H]2C | inactive | inactive | inactive |  |  |
| COC(=O)c1ccccc1O[C@@H]1O[C@H](CO[C@@H]2OC[C@@H](O)[C@H](O)[C@H]2O)[C@@H](O)[C@H](O)[C@H]1O | inactive | inactive | inactive |  |  |
| COc1cc(O)c2c(c1Cl)CC(C)OC2=O (stereo unspecified) | inactive | inactive | inactive |  |  |
| CC1(C)CC[C@]2(C(=O)O)CC[C@]3(C)C(=CCC4[C@@]5(C)CC[C@H](O[C@@H]6O[C@H](C(=O)O)[C@@H](O)[C@H](O)[C@H]6O)C(C)(C)C5CC[C@]43C)C2C1 (stereo partly specified) | inactive | inactive | inactive |  |  |
| CC(O)C1NC(=O)C2CCCN2C1=O (stereo unspecified) | inactive | inactive | inactive |  |  |
| CC1(C)CC[C@]2(C(=O)O[C@@H]3O[C@H](CO)[C@@H](O)[C@H](O)[C@H]3O)CC[C@]3(C)C(=CCC4[C@@]5(C)CC[C@H](O[C@@H]6O[C@H](C(=O)O)[C@@H](O)[C@H](O)[C@H]6OC6OC(CO)C(O)C(O)C6O)C(C)(C)C5CC[C@]43C)[C@@H]2C1 (stereo partly specified) | inactive |  |  | 0.32% [at 9.23 µM] | -5.08% [at 9.23 µM] |
| COC(O)(CC(C)C)C1Oc2cc(C)[nH]c(=O)c2O1 (stereo unspecified) | inactive | inactive | inactive |  |  |
| COC(=O)[C@]1(C)CCC[C@@]2(C)[C@@H]3CC[C@@H]4C[C@@]3(CC[C@@H]21)C[C@H]4C(=O)O | inactive | inactive | inactive |  |  |
| COc1c2cc(c(O[C@@H]3O[C@H](CO)[C@@H](O)[C@H](O)[C@H]3O)c1OC)CCCCC(O)CCc1ccc(O)c-2c1 (stereo partly specified) | inactive | inactive | inactive |  |  |
| C=C1CCC2C(C)(C)CC(O)CC2(C)C1CCC(C)CC(=O)O (stereo unspecified) | inactive | inactive | inactive |  |  |
| CC1(C)CC[C@]2(C(=O)O)CC[C@]3(C)C(=CCC4[C@@]5(C)CC[C@H](O)C(C)(C)C5CC[C@]43C)C2C1 (stereo partly specified) | inactive | inactive | inactive |  |  |
| CC1=C2C3OC(=O)C(C)C3(O)CCC2(C)CCC1 (stereo unspecified) | inactive | inactive | inactive |  |  |
| CC(C)(O)C1CC=C(C(=O)OC[C@H]2O[C@@H](OC(=O)C3=CCC(C(C)(C)O)CC3)[C@H](O)[C@@H](O)[C@@H]2O)CC1 (stereo partly specified) | inactive | inactive | inactive |  |  |
| Cc1cc(O[C@@H]2O[C@H](COC(=O)CC(=O)O)[C@@H](O)[C@H](O)[C@H]2O)c(C(C)C)cc1O | inactive | inactive | inactive |  |  |
| CC(C)=CC1C[C@](C)(O)[C@@H]2[C@H]3CCC4[C@@]5(C)CC[C@H](O[C@@H]6OC[C@H](O)[C@H](O[C@@H]7O[C@H](CO[C@@H]8O[C@H](CO)[C@@H](O)[C@H](O)[C@H]8O)[C@@H](O)[C@H](O)[C@H]7O)[C@H]6O[C@@H]6O[C@@H](C)[C@H](O)[C@@H](O)[C@H]6O)C(C)(C)[C@@H]5CC[C@@]4(C)[C@@]34CO[C@@]2(C4)O1 (stereo partly specified) | inactive |  |  | -4.74% [at 9.23 µM] | 3.17% [at 9.23 µM] |
| C=C1CC[C@H]2[C@@](C)(CCC(O)[C@@]2(C)CO)[C@@H]1/C=C/C(=C\C(=O)O)C(=O)O (stereo partly specified) | inactive | inactive | inactive |  |  |
| C/C=C(\C)C(=O)OC[C@H]1O[C@@H](O[C@H]2[C@@H](O[C@H]3O[C@H](CO)[C@@H](O)[C@H](O)[C@H]3O[C@@H]3O[C@H](CO)[C@@H](O)[C@H](O)[C@H]3O)O[C@H](COC(=O)/C(C)=C/C)[C@@H](O)[C@@H]2O)[C@H](O)[C@@H](O)[C@@H]1O | inactive |  |  | -10.2% [at 9.23 µM] | -10.7% [at 9.23 µM] |
| Cn1nccc1-c1ccccc1Oc1ccc(S(=O)(=O)Nc2nccs2)cc1C#N | inactive | inactive | inactive |  |  |
| C=C1CCC2(OC1)OC1CC3C4CC=C5CC(O)CC(O[C@@H]6OC[C@H](OC(=O)C(O)C(C)CC)[C@H](O)[C@H]6O[C@@H]6O[C@@H](C)[C@H](O)[C@@H](O)[C@H]6O)C5(C)C4CCC3(C)C1C2C (stereo partly specified) | inactive |  |  | -3.21% [at 9.23 µM] | -9.66% [at 9.23 µM] |
| CCC(C)C(=O)O[C@H]1C[C@](C)(O)[C@]23OC(C)(C)[C@H](C[C@H](OC(=O)c4ccccc4)[C@]2(COC(C)=O)[C@H]1OC(=O)C(C)CC)[C@H]3OC(C)=O (stereo partly specified) | inactive | inactive | inactive |  |  |
